In PubChem BioAssay:
Activity calls are given as the source filed them. Unless noted, how the calls were made is not given here.

Columns and labels:
[1] = compound effects on lung adenocarcinoma cell viability – A549, calcein-AM fluorescence, 48 h, basal, profiling panel (AID 1162); details: higher = more signal; further: test concentration not given here
[2] = compound effects on differentiated 3T3-L1 adipocyte viability – cell-based, 3T3-L1 adipocytes, calcein-AM fluorescence, 48 h, basal, profiling panel (AID 1163); details: 3T3-L1 adipocytes viability, higher = more signal; further: test concentration not given here
[3] = compound effects on hepatocellular carcinoma cell viability – HepG2, calcein-AM fluorescence, 48 h, basal, profiling panel (AID 1164); details: higher = more signal; further: test concentration not given here
[4] = compound effects on multiple myeloma cell viability – MM1S, calcein-AM fluorescence, 48 h, basal, profiling panel (AID 1165); details: higher = more signal;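 further: viability of MM1S multiple myeloma cells under basal unstimulated conditions; test concentration not given here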
[5] = calcein-AM signal in unstimulated myeloma cells – cell-based, calcein-AM fluorescence, 48 h, PK04 Diversity Set, profiling panel (AID 1166); details: RPMI8226 myeloma viability, higher = more signal;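 further: cells grown under basal conditions without added stimulus; test concentration not given here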
[6] = JC-1 mitochondrial signal, unstimulated HepG2 cells – cell-based, JC-1 fluorescence, 24 h, 100 nL compound, profiling panel (AID 1167); details: HepG2 mitochondrial potential, higher = more signal; further: test concentration not given here
[7] = JC-1 mitochondrial signal, unstimulated adipocytes – cell-based, JC-1 fluorescence, 3T3-L1 adipocytes, 24 h, 100 nL compound, profiling panel (AID 1168); details: JC-1 mitochondrial fluorescence, higher = more signal, called active from +8 up or from −8 down; further: test concentration not given here
[8] = JC-1 mitochondrial signal, unstimulated myeloma cells – cell-based, JC-1 fluorescence, RPMI8226, 24 h, 100 nL compound, profiling panel (AID 1169); details: JC-1 mitochondrial potential fluorescence, higher = more signal; further: test concentration not given here
[9] = JC-1 mitochondrial signal, unstimulated MM1S myeloma – cell-based, JC-1 fluorescence, 24 h, 100 nL compound, profiling panel (AID 1170); details: MM1S mitochondrial potential, higher = more signal; further: test concentration not given here
[10] = resazurin metabolic signal in A549 cells – cell-based, resazurin fluorescence, 24 h, PK04 Diversity Set, profiling panel (AID 1171); details: A549 viability, higher = more signal, called active from +8 up or from −8 down; further: test concentration not given here
[11] = resazurin metabolic signal in HepG2 cells – cell-based, resazurin fluorescence, 24 h, PK04 Diversity Set, profiling panel (AID 1172); details: HepG2 viability, higher = more signal; further: test concentration not given here
[12] = budding yeast growth changes without added modifier – OD600, strain BY4716, 24 h, basal condition, primary screen (AID 1173); details: S. cerevisiae BY4716 growth, OD600, 24 h; higher = more signal, called active from +8 up or from −8 down
[13] = viability profiling in MM1S myeloma cells – cell-based, resazurin fluorescence, basal, 24 h, PK04 Diversity Set, profiling panel (AID 1174); details: higher = more signal, called active from +8 up or from −8 down; further: test concentration not given here
[14] = molecular target: Dihydroorotate dehydrogenase (quinone), mitochondrial (Plasmodium falciparum (isolate 3D7)) (UniProt Q08210); test: inhibition of P. falciparum DHODH – biochemical, C-terminal His tag, absorbance 600 nm, primary screen (AID 1175); details: PfDHODH enzyme, DCIP absorbance 600 nm; higher = more signal, called active from +8 up or from −8 down;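 further: recombinant parasite enzyme with a five histidine tag at its C terminus; test concentration not given here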
Sequence of Dihydroorotate dehydrogenase (quinone), mitochondrial (Plasmodium falciparum (isolate 3D7)) (Q08210 whole entry, looked up): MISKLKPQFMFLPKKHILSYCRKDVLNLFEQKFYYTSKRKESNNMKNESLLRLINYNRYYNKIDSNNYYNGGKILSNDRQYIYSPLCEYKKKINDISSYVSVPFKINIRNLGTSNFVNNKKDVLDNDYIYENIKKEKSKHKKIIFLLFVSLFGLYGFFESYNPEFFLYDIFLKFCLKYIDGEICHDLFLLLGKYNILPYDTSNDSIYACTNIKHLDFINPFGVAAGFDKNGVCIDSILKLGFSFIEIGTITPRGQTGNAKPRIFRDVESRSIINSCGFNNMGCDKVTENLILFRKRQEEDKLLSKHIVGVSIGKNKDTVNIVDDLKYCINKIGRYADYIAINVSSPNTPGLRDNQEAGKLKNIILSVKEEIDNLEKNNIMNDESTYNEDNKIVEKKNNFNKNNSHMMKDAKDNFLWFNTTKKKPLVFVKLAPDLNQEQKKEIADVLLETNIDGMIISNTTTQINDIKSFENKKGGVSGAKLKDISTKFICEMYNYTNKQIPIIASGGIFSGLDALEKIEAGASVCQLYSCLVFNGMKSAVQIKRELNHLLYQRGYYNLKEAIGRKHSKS

[15] = inhibition of PAO1 biofilm formation – strain PAO1, LB-PBS medium, absorbance 600 nm, primary screen (AID 1176); further: test concentration not given here; details: P. aeruginosa PAO1 growth/biofilm, A600, 12 h; higher = more signal
[16] = growth modulation of vineyard yeast isolate – strain RM11-1a, OD600, basal, 24 h, primary screen (AID 1177);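 further: cultures grown under basal conditions with no added stressor; test concentration not given here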; details: S. cerevisiae RM11-1a growth, OD600, 24 h; higher = more signal, called active from +8 up or from −8 down
[17] = growth of efflux-deficient E. coli DRC39 – strain DRC39, OD650, 24 h, E. coli filamentation inducers, primary screen (AID 1178);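 further: growth measured as culture turbidity by optical density at 650 nm; test concentration not given here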; details: E. coli DRC39 acrAB, higher = more signal, called active from +8 up or from −8 down
[18] = growth of efflux-deficient E. coli DRC39 – strain DRC39, OD650, 48 h, E. coli filamentation inducers, primary screen (AID 1179);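 further: screen aims at cell division blockers that make cells filament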; details: E. coli DRC39 delta-acrAB growth, higher = more signal, called active from +8 up or from −8 down
[19] = viability profiling in RPMI8226 myeloma cells – cell-based, resazurin fluorescence, basal, 24 h, PK04 Diversity Set, profiling panel (AID 1180); details: higher = more signal;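 further: RPMI8826 multiple myeloma cell line at 5000 cells per well; test concentration not given here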
[20] = molecular target: E3 ubiquitin-protein ligase XIAP (Homo sapiens) (UniProt P98170); test: small molecules binding XIAP protein – biophysical, small-molecule microarray, fluorescence 635 nm, primary screen (AID 1181); details: higher = more signal;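 further: score merges 667 nm emission and signal to noise over triplicate slides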
Sequence of E3 ubiquitin-protein ligase XIAP (Homo sapiens) (P98170 whole entry, looked up): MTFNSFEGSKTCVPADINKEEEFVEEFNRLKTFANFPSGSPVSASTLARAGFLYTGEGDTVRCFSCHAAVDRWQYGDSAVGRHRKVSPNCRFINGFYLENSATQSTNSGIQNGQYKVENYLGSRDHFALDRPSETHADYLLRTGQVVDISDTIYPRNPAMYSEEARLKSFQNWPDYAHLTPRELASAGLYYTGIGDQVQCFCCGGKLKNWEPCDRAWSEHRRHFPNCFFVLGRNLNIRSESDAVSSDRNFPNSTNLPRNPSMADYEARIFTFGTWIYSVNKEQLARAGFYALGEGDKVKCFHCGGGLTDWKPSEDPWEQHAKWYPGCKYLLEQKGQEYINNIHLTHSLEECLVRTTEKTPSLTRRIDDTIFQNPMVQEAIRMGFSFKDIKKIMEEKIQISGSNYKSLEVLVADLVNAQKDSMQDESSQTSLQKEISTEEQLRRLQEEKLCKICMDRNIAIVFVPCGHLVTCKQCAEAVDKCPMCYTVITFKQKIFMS

Work on `CC(c1ccccc1)C(O)C1C=CC2C(=O)N(c3ccccc3)C(=O)C2N1Nc1ccc([N+](=O)[O-])cc1` (stereo not given) yielded a z-score [1] of -0.898, a z-score [2] of -0.755 and a z-score [3] of 0.204. The z-score [4] was 0.48, the z-score [5] was -0.129 and the z-score [6] was -0.411. The z-score [7] was -1 (inactive), the z-score [8] was -1.03 and the z-score [9] was -1.44. For the same compound, the z-score [10] was 1.07 (inactive), the z-score [11] was 0.796 and the z-score [12] was 0.326 (inactive). The z-score [13] was 0.831 (inactive), the composite z-score [14] was 0.101 (inactive) and the z-score [15] was 0.449 (inactive). For the same compound, the z-score [16] was 0.399 (inactive), the z-score [17] was -0.821 (inactive) and the z-score [18] was 0.434 (inactive). For the same compound, the z-score [19] was 0.538 and the composite z-score [20] was -0.334.

`COC(=O)[C@@]1(Cc2ccc(OC)cc2)[C@H]2c3cc(C(=O)N(C)C)n(Cc4ccc(Cl)c(C(F)(F)F)c4)c3C[C@H]2CN1C(=O)c1ccccc1` showed a z-score [1] of -0.585, a z-score [2] of -0.88 and a z-score [3] of -0.585. The z-score [4] was -1.93, the z-score [5] was -2.39 and the z-score [6] was 0.765. For the same compound, the z-score [7] was -0.938 (inactive), the z-score [8] was -0.652 and the z-score [9] was -1.69. The z-score [10] was -1.83 (inactive), the z-score [11] was -1.21 and the z-score [12] was 1.86 (inactive). For the same compound, the z-score [13] was -2.74 (inactive), the composite z-score [14] was 0.381 (inactive) and the z-score [15] was 0.812 (inactive). The z-score [16] was 0.673 (inactive), the z-score [17] was -0.505 (inactive) and the z-score [18] was -0.0176 (inactive). For the same compound, the z-score [19] was -2.7 and the composite z-score [20] was 0.216.

In the case of `COc1cc(OC)c(C(O)C2C=CC3C(=O)N(C)C(=O)C3N2NC(=O)OC(C)(C)C)cc1Br` (stereo not given), the z-score [1] is reported as 0.521, the z-score [2] is reported as -0.23 and the z-score [3] is reported as 0.25. For the same compound, the z-score [4] was -0.591, the z-score [5] was 0.442 and the z-score [6] was -1.05. The z-score [7] was -0.0401 (inactive), the z-score [8] was 0.0442 and the z-score [9] was 1.18. The z-score [10] was -0.503 (inactive), the z-score [11] was -1.88 and the z-score [12] was -5.3 (inactive). The z-score [13] was -0.652 (inactive), the composite z-score [14] was 0.985 (inactive) and the z-score [15] was 0.683 (inactive). The z-score [16] was 1.18 (inactive), the z-score [17] was -0.143 (inactive) and the z-score [18] was -0.376 (inactive). For the same compound, the z-score [19] was -0.34 and the composite z-score [20] was 0.677.

Compound `CN1C(=O)C2C=CC(C(O)C#Cc3ccccc3)N(Nc3ccccc3)C2C1=O` (stereo not given) has a z-score [1] of -1.12, a z-score [2] of -0.341 and a z-score [3] of -0.255. It also gave a z-score [4] of -1.05, a z-score [5] of -0.398 and a z-score [6] of -1.36. For the same compound, the z-score [7] was 0.39 (inactive), the z-score [8] was -1 and the z-score [9] was -1. The z-score [10] was 0.699 (inactive), the z-score [11] was -0.264 and the z-score [12] was -1.36 (inactive). For the same compound, the z-score [13] was -1.06 (inactive), the composite z-score [14] was 0.164 (inactive) and the z-score [15] was -0.103 (inactive). For the same compound, the z-score [16] was 1.39 (inactive), the z-score [17] was -0.0835 (inactive) and the z-score [18] was -1.05 (inactive). It also gave a z-score [19] of -0.633 and a composite z-score [20] of 0.394.

`CCC(CC)C(O)C1C=CC2C(=O)N(c3ccccc3)C(=O)C2N1Nc1ccc(C(C)C)cc1` (stereo not given) gave a z-score [1] of -0.0442, a z-score [2] of 0.667 and a z-score [3] of 0.0413. For the same compound, the z-score [4] was -0.393, the z-score [5] was -0.842 and the z-score [6] was -1.68. The z-score [7] was 0.261 (inactive), the z-score [8] was -0.0785 and the z-score [9] was 0.299. For the same compound, the z-score [10] was -1.32 (inactive), the z-score [11] was -1.35 and the z-score [12] was -0.129 (inactive). The z-score [13] was -0.636 (inactive), the composite z-score [14] was 0.851 (inactive) and the z-score [15] was 0.89 (inactive). The z-score [16] was 1.27 (inactive), the z-score [17] was -0.171 (inactive) and the z-score [18] was -0.297 (inactive). For the same compound, the z-score [19] was -0.0095 and the composite z-score [20] was 0.159.

With `C=C[C@@H](COC(C)=O)N(C(=O)OC(C)(C)C)S(=O)(=O)c1ccc(Br)cc1` the z-score [1] was 1.82, the z-score [2] was 0.104 and the z-score [3] was 0.469. It also gave a z-score [4] of 0.867, a z-score [5] of 0.643 and a z-score [6] of 0.515. For the same compound, the z-score [7] was 0.122 (inactive), the z-score [8] was -0.212 and the z-score [9] was -0.624. The z-score [10] was -0.586 (inactive), the z-score [11] was -0.19 and the z-score [12] was -3.49 (inactive). For the same compound, the z-score [13] was -2.19 (inactive), the composite z-score [14] was -1.25 (inactive) and the z-score [15] was -0.938 (inactive). The z-score [16] was 0.317 (inactive), the z-score [17] was -0.0872 (inactive) and the z-score [18] was 0.499 (inactive). It also gave a z-score [19] of -0.288 and a composite z-score [20] of 0.0618.

For `CC(CO)N1C(=O)[C@@H]2[C@H]3C(=O)OCC=C[C@H]3OC23C=CCN(C(C)(C)C)C(=O)[C@@H]13` (stereo not given in full), the z-score [1] was -0.0702, the z-score [2] was -0.643 and the z-score [3] was -0.711. The z-score [4] was 1.08, the z-score [5] was 0.0608 and the z-score [6] was -0.936. For the same compound, the z-score [7] was -0.172 (inactive), the z-score [8] was 0.127 and the z-score [9] was 0.0965. The z-score [10] was -0.289 (inactive), the z-score [11] was 0.0792 and the z-score [12] was 0.0031 (inactive). For the same compound, the z-score [13] was -0.555 (inactive), the composite z-score [14] was -1.08 (inactive) and the z-score [15] was -0.401 (inactive). For the same compound, the z-score [16] was -0.505 (inactive), the z-score [17] was -0.554 (inactive) and the z-score [18] was -0.762 (inactive). It also gave a z-score [19] of -0.794 and a composite z-score [20] of 0.252.

For `CN(C)CCCNC(=O)[C@@]1(c2ccc([N+](=O)[O-])cc2)CC(=O)N(CC23CC4CC(CC(C4)C2)C3)[C@@H]1c1ccc(CO)cc1I`, the z-score [1] was -4.27, the z-score [2] was -0.0899 and the z-score [3] was -5.25. For the same compound, the z-score [4] was -3.97, the z-score [5] was -4.15 and the z-score [6] was -2.77. The z-score [7] was 1.94 (inactive), the z-score [8] was -0.913 and the z-score [9] was -2.37. For the same compound, the z-score [10] was -7.13 (inactive), the z-score [11] was -6.51 and the z-score [12] was -16.9 (active). The z-score [13] was -9.05 (active), the composite z-score [14] was -0.173 (inactive) and the z-score [15] was 0.277 (inactive). For the same compound, the z-score [16] was -20.9 (active), the z-score [17] was -1.46 (inactive) and the z-score [18] was -2.96 (inactive). For the same compound, the z-score [19] was -6.63 and the composite z-score [20] was -0.0541.

In the case of `COC(=O)[C@@]1(Cc2ccc(F)cc2)[C@H]2c3cc(C(=O)N4CCCC4)n(CCN4CNCC4=O)c3C[C@H]2CN1C(=O)c1ccccc1`, the z-score [1] is reported as -0.0823, the z-score [2] is reported as 1.32 and the z-score [3] is reported as -0.403. For the same compound, the z-score [4] was -0.0244, the z-score [5] was -1.67 and the z-score [6] was 2.44. For the same compound, the z-score [7] was -0.933 (inactive), the z-score [8] was -0.452 and the z-score [9] was -1.23. The z-score [10] was 0.415 (inactive), the z-score [11] was 0.424 and the z-score [12] was 1.39 (inactive). The z-score [13] was -0.758 (inactive), the composite z-score [14] was -0.421 (inactive) and the z-score [15] was 0.976 (inactive). The z-score [16] was 0.76 (inactive), the z-score [17] was 0.264 (inactive) and the z-score [18] was -1.03 (inactive). For the same compound, the z-score [19] was -0.628 and the composite z-score [20] was 0.253.
